Assay results: the supplement of paper PMC11732987, “Enantioselective OTUD7B fragment discovery through chemoproteomics screening and high-throughput optimisation” (Communications Chemistry, 2025)

Legend:
Experiment in all cases: log2 ratio of Biotin-Ahx-Ub-VS probe labelling (fragment/DMSO); higher = less target engagement (more negative = stronger competition), active = hit call of the paper (q ≤ 0.05, log2 ratio ≤ -1)
Details in all cases: compound concentration: 200 uM; treatment time: 3 h
USP19 = molecular target: T1, USP19 (UniProt O94966)
T1 sequence (whole entry): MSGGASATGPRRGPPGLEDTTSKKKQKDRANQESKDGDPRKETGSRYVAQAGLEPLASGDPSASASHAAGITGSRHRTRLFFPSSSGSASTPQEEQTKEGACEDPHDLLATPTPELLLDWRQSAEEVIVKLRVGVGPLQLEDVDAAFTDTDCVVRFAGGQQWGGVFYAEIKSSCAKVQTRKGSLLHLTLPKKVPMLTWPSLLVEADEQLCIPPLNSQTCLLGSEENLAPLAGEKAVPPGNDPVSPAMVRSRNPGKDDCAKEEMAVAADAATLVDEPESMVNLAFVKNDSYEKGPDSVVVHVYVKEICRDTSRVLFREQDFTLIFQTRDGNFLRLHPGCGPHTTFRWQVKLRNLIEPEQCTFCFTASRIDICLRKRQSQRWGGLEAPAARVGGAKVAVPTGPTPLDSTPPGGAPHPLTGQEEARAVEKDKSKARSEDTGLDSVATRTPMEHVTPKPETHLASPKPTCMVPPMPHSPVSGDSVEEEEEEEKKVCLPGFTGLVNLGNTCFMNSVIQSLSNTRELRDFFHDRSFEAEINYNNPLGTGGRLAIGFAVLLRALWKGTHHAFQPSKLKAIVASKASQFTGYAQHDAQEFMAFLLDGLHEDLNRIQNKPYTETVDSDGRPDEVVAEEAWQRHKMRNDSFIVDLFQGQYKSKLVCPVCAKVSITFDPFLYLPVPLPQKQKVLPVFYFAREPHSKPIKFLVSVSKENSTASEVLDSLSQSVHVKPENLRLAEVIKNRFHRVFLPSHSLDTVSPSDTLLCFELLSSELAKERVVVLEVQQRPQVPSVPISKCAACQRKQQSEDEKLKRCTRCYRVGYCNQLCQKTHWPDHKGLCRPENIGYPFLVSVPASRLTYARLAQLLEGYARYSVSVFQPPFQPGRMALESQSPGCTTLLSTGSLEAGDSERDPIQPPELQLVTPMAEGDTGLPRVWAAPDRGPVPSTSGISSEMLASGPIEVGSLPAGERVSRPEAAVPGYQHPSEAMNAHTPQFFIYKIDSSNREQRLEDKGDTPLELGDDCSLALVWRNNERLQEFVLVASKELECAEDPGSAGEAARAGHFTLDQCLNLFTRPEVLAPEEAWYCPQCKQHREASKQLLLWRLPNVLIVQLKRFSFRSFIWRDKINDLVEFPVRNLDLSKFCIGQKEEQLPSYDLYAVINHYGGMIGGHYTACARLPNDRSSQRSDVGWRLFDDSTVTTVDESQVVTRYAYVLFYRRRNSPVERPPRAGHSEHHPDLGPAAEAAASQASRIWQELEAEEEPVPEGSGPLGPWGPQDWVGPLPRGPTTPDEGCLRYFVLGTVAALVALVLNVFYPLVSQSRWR
How it was run: (§1)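 HEK293T lysate (495 µg per sample, in Tris/CHAPS/IGEPAL buffer with protease inhibitors) was treated in triplicate with fragment at 200 µM or with DMSO for 3 h. It was then treated with Biotin-Ahx-Ub-VS (0.5 µM final) for 1 h. Labelled DUBs were NeutrAvidin-enriched, digested with LysC and trypsin, and run by diaPASEF LC-MS/MS. Spectronaut label-free quantities were global-median-normalised. Values are average log2 ratios fragment/DMSO by unpaired t-test, using proteins with ≥2 unique peptides.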

USP24 = USP24 (UniProt Q9UPU5)
Sequence of USP24 (Q9UPU5 whole entry): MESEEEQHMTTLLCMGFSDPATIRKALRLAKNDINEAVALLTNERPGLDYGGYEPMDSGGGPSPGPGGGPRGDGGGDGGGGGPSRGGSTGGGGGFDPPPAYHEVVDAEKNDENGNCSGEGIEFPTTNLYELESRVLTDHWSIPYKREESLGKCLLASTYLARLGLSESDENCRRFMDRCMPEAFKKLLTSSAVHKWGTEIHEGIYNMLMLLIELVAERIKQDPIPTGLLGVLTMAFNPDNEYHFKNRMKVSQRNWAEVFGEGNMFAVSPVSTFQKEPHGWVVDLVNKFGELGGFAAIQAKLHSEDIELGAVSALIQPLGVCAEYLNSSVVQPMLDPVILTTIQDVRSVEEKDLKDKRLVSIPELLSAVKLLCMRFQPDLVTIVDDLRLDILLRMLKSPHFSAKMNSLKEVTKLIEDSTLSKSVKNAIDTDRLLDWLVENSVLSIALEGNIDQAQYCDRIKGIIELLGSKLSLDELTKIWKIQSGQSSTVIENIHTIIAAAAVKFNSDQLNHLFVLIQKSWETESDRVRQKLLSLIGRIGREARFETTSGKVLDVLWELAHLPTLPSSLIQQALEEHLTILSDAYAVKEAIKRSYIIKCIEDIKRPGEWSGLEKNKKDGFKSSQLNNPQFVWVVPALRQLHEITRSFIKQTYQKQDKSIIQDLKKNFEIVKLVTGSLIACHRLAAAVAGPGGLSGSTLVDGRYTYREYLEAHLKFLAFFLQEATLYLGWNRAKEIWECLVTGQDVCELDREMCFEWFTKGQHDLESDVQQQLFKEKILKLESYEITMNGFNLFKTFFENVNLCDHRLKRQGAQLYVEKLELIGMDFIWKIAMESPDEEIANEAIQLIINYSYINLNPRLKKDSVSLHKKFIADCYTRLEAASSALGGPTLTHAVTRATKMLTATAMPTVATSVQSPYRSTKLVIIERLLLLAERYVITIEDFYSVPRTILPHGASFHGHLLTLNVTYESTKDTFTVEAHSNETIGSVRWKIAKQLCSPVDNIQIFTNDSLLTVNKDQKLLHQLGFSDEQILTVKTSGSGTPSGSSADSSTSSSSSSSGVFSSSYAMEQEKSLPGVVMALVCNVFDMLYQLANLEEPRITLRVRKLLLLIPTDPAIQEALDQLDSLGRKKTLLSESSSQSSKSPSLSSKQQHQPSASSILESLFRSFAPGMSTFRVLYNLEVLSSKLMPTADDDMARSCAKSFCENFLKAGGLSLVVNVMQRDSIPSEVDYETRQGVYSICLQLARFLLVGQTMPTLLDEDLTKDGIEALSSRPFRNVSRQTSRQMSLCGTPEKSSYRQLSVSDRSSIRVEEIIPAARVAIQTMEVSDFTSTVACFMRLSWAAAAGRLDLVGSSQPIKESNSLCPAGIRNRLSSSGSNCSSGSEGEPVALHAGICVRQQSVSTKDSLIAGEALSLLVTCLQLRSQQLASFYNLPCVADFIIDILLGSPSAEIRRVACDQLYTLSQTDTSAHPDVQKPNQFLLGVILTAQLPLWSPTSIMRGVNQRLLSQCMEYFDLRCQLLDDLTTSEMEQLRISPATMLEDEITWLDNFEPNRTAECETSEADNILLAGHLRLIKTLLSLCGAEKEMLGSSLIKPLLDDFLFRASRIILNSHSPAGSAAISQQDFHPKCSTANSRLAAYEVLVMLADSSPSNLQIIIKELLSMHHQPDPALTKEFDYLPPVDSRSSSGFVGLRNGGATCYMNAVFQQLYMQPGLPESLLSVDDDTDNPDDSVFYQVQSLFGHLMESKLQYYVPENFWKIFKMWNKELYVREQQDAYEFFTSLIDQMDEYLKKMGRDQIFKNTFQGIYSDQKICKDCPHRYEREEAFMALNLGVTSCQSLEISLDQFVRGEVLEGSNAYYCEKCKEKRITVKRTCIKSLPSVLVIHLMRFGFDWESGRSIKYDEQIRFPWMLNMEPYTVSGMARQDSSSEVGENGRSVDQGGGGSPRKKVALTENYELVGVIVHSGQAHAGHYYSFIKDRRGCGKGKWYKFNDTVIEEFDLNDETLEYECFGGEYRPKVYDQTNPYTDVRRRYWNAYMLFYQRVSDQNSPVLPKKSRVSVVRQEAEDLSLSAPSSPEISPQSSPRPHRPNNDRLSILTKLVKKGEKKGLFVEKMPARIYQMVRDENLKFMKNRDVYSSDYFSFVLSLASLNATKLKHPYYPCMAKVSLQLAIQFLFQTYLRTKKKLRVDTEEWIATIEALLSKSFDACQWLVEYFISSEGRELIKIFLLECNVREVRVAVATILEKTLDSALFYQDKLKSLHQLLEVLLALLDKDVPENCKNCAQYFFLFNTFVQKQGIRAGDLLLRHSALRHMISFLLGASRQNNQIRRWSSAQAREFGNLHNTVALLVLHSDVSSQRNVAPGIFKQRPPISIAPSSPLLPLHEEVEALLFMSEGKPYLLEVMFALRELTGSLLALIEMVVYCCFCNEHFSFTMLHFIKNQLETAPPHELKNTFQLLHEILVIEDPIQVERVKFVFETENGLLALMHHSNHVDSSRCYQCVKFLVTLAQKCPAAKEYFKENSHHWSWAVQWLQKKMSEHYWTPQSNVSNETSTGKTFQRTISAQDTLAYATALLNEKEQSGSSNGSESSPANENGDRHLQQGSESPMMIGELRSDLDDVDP
How it was run: as §1

USP25 = molecular target: T2, USP25 (UniProt Q9UHP3)
T2 sequence (whole entry): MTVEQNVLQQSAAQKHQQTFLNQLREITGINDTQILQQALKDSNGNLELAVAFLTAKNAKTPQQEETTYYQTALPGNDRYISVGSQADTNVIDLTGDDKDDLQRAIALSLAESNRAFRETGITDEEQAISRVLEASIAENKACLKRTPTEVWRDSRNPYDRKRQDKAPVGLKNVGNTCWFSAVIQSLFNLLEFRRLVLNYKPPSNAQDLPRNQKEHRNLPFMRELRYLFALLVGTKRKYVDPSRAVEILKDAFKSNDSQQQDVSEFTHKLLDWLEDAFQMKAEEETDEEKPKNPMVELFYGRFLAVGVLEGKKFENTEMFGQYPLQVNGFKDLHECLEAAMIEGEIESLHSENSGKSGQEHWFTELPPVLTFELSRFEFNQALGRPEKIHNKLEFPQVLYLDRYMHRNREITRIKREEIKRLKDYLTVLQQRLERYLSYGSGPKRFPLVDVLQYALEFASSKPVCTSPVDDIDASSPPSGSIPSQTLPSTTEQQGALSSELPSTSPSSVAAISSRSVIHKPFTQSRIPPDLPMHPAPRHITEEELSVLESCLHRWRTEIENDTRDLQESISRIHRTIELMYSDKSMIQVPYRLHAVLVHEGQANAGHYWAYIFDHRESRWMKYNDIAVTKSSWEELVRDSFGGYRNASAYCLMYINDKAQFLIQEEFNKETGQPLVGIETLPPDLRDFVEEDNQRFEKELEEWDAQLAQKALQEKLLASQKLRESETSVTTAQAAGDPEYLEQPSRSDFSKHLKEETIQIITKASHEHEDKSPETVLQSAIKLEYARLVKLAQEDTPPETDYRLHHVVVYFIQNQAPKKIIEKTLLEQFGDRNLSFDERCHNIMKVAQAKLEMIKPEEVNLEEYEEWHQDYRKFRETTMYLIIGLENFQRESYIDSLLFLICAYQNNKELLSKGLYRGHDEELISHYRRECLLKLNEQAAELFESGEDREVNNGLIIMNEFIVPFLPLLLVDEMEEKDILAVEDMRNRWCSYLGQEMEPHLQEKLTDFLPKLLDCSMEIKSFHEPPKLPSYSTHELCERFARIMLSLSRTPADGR
How it was run: as §1

USP28 = molecular target: T3, USP28 (UniProt Q96RU2)
T3 sequence (whole entry): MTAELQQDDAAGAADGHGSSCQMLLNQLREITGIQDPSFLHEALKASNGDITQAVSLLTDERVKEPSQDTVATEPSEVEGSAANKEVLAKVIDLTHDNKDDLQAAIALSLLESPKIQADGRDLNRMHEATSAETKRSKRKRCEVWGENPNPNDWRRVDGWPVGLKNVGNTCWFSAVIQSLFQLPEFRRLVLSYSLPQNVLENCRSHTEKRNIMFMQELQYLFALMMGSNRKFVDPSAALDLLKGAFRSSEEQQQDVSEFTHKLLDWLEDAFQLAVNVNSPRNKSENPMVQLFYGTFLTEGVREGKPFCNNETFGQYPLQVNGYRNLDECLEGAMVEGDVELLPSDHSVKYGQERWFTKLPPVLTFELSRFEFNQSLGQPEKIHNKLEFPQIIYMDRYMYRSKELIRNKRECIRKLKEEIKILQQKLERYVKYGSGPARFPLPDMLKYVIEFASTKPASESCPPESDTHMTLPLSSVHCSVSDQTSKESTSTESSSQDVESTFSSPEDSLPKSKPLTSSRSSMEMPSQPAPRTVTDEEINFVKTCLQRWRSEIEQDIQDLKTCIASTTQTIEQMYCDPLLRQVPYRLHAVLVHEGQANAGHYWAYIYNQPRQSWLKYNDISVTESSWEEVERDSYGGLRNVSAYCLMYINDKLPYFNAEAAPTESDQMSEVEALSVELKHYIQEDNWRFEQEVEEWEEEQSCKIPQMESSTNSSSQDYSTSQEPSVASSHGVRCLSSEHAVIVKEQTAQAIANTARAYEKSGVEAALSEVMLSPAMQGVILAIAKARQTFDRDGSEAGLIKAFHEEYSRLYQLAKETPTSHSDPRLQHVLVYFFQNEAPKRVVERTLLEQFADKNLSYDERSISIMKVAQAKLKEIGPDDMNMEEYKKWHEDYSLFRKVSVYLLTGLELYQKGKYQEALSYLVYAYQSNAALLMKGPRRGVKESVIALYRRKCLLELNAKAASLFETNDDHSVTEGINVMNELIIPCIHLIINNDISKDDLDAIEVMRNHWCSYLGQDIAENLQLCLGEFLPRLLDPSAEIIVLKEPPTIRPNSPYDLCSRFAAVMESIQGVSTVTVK
How it was run: as §1

Measured: log2 ratio of Biotin-Ahx-Ub-VS probe labelling

Cc1nnc(C(NC(=O)CCl)c2ccccc2)n1C (centres undefined)
inactive: USP19 0.626 | USP24 0.636 | USP25 0.465 | USP28 0.507
